Source: PubChem BioAssay (several laboratories)
Only some compounds are listed: those with a hit (about 6.6% of all), similar ones and a draw of the others.
Anthrax LF inh2 – inhibitors of Bacillus anthracis lethal factor protease; multiplex microsphere protease cleavage assay, LF; inhibition, % at 10 µM; 360,000 compounds, 0.12% hits; also: plate controls were buffer without enzyme for full effect and enzyme alone for no effect
FBA Mtb inh – Mtb fructose-bisphosphate aldolase inhibition | purified M. tuberculosis FBA, fluorescence read-out | P9WQA3 | 360,000 compounds, 2.3% hits | inhibition, % at 1 µM; in the data active = inhibition above about 27%;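 also: 0% = vehicle and 100% = reference inhibitor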
GDH-TPI counter – inhibits GDH-TPI coupling enzymes, artifact for Mtb FBA screen | GDH-TPI coupled enzyme counterscreen, NADH absorbance | inhibition, % at 4.8 µM | 360,000 compounds, 1.2% hits; in the data active = inhibition above about 30%;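 also: 0% = DMSO wells and 100% = wells lacking the enzyme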
BoNT A protease – inhibitors of Botulinum neurotoxin A light chain protease; multiplex microsphere protease substrate cleavage, flow cytometry; inhibition, % at 10 µM; 360,000 compounds, 0.17% hits; AID 588499; also: plate controls were buffer without enzyme for full effect and enzyme alone for no effect
Autofluor counter – counter-screen for toxin protease inhibitors: compound fluorescence; fluorescence intensity (concentration not given with the values); 360,000 compounds, 3.1% hits; compound autofluorescence counterscreen, microsphere flow cytometry; hits give high values; in the data active = fluorescence intensity above about 16000; inconclusive = no clear call, values can overlap the other calls
BoNT F protease – blocks Botulinum neurotoxin F light chain protease | inhibition, % at 10 µM | Multiplex microsphere protease cleavage assay, flow cytometry | 360,000 compounds, 0.22% hits; in the data active = inhibition above about 35%, passing the limit was not always enough; inconclusive = no clear call, values can overlap the other calls; also: plate controls were buffer without enzyme for full effect and enzyme alone for no effect
* hit, by the source's call; u = inconclusive; x = not tested or not shown. Rule as the data show it, unless noted: active = inhibition above about 30%; inconclusive = no clear call, values can overlap the other calls; inactive = below that.

SMILES	Anthrax LF inh2	FBA Mtb inh	GDH-TPI counter	BoNT A protease	Autofluor counter	BoNT F protease
CCOC(=O)Cc1csc(NC(=O)/C=C/c2ccco2)n1	x	-3	75*	x	x	x
Cc1cc(=O)[nH]c(-c2cccnc2)n1	-7	4	1	-1	3595	2
O=C(NCc1cccc(C(F)(F)F)c1)C1CC(c2c(Cl)cccc2Cl)=NO1 (stereo unspecified)	6	3	17	0	4030	-4
Cc1c(C)c2ccc(OCC(=O)N3CC[C@@]4(O)CCCC[C@H]4C3)cc2oc1=O	-2	87*	9	0	5206	-7
O=C(NCN1CCN(c2ccccc2F)CC1)c1ccccc1	0	0	1	-1	23676*	-2
Cc1cccc2nc(-c3cccnc3)c(Nc3ccccc3)n12	4	1	-2	-1	4853	2
O=C(c1ccc(S(=O)(=O)NCc2ccco2)cc1)N1CCN(Cc2ccc3c(c2)OCO3)CC1	-3	1	-2	0	4684	-3
Cc1cc(C(=O)CSc2nnc(N)s2)c(C)n1CCc1ccc(Cl)cc1	-3	1	13	u	22078*	-2
CCn1cc(C(=O)O)c(=O)c2cc(OC)ccc21	-13	4	9	-14	19754*	-51
CC1CCN(CCCn2c(=S)[nH]c3ccc(N4CCOCC4)cc3c2=O)CC1	-1	2	19	-2	22801*	-3
CCCCc1nnc(NC(=O)COC)s1	8	0	0	0	4642	6
O=C(CC[C@H]1O[C@@H](n2cnc3c(NC(=O)c4ccccc4)ncnc32)[C@H](O)[C@@H]1O)NCc1ccc2c(c1)OCO2	4	2	x	0	4279	8
COC(=O)COc1c(/C=C\c2nc(O)c([N+](=O)[O-])c(=O)[nH]2)cccc1OC	-8	-3	32*	-1	3989	u
CN(C)C(=O)CSc1nnc(-c2ccco2)n1-c1ccccc1	12	0	20	-1	3575	1
COC(=O)c1cccc(NC(=O)CSc2nnnn2C)c1	0	-9	-10	0	2755	0
Cc1ccc(NC(=O)CSc2nnc(CCNC(=O)OC(C)(C)C)o2)c(C)c1	8	3	6	0	9877	-3
CCCCCNC(=O)CN(c1ccc2c(c1)OCO2)S(C)(=O)=O	-2	2	-6	0	20699*	-1
O=C(Nc1nc(-c2ccccn2)cs1)c1ccc(Cl)s1	-11	4	36*	-1	5438	-15
CCOc1ccc(C(=O)c2cc3ccc(O)cc3oc2=O)cc1	-8	-4	5	-1	4583	0
CCOC(=O)c1c(C)n(CCN2CCN(C)CC2)c2ccc(OC)cc12	-2	1	-2	-1	20539*	-5
Cc1onc(-c2c(Cl)cccc2Cl)c1C(=O)Nc1ccc(N2CCOCC2)cc1	-3	-1	-10	1	3504	u
c1ccc(CN2c3ccccc3-c3nc4ccccc4n3C2c2ccccn2)cc1 (stereo unspecified)	-5	121*	5	2	7361	6
Cc1ccc(S(=O)(=O)Oc2cccc(/C=N/Nc3ccc(C(=O)O)cc3)c2)cc1	-4	3	31*	0	4997	0
CN(C)c1ccc(CC(=O)N2CCCC(c3cc(C(=O)Nc4ccc5c(c4)OCO5)no3)C2)cc1 (stereo unspecified)	-2	0	-6	1	3498	6
O=C(O)c1[nH]c2ccccc2c1CC(=O)N1CCOCC1	2	4	-8	2	19170*	1
SMILES	Anthrax LF inh2	FBA Mtb inh	GDH-TPI counter	BoNT A protease	Autofluor counter	BoNT F protease
O=C(CCc1nc2ccccc2[nH]c1=O)N/N=C/c1ccccc1	8	7	3	0	3571	-3
O=C(COC(=O)CCc1ccc(S(=O)(=O)N2CCOCC2)cc1)Nc1ncc(C(F)(F)F)cc1Cl	0	-1	-8	-5	25667*	-9
CCn1nnc(NC(=O)COc2cc(C)ccc2C(C)C)n1	-2	-1	-10	-2	20175*	-4
Cc1cccc(/C=C\c2nc3ccccc3c(=O)[nH]2)c1	0	-3	31*	0	2436	-6
Cc1cc(C(=O)CSc2nnc(N)s2)c(C)n1CCc1ccc(F)cc1	2	1	-6	1	8935	-7
Nc1ncnc2nc(SCC(=O)N3CCN(c4ccccc4)CC3)[nH]c12	-12	-1	0	u	17350*	19
O=C(COC(=O)c1cc[n+]([O-])cc1)Nc1ccc([N+](=O)[O-])cc1	1	-1	8	-1	4547	-2
Cc1cccc(-n2c(O)c(/C=N/NC(=O)c3ccccc3Cl)c3ccccc3c2=O)n1	0	27	35*	-1	7169	1
